In PubChem BioAssay (NCATS):
Results filed as inconclusive are left out. Active and inactive are the calls of the source. Unless noted, the call rests on the fitted dose curve; in most records, active means well fitted cell-killing curve with a large enough effect; inconclusive means small, poorly fitted or top-dose-only effect; inactive means flat fitted curve, though single readings scatter.

Tests used:
[1] = Cell Viability - LYMP2-023 (AID 975);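 further: cellular ATP measured by luciferase luminescence as viability proxy; series mostly up to about 92 µM; plate controls were DMSO only for no effect and 92 µM tetraoctylammonium bromide control for full effect; nearly all actives have a fitted effect of over 55% in size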
How it was run: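 Human lymphoblastoid cells (2500/well) were preincubated 5 hr at 37 C, then exposed to compounds for 24 hr at 37 C in complete medium. Cellular ATP was read by CellTiter-Glo luminescence, and AC50 came from Hill-equation fits.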

[2] = Cell Viability - LYMP2-025 (AID 976);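 further: series mostly up to about 92 µM; plate controls were DMSO only for no effect and tetraoctylammonium bromide control for full effect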
How it was run: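 Human lymphoblastoid LYMP2-025 cells (2500/well) were pre-incubated 5 hr at 37 C, then treated with compounds for 24 hr at 37 C in complete medium. Viability was read as intracellular ATP by CellTiter-Glo luminescence; AC50 from Hill fits.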

[3] = Cell Viability - LYMP2-002 (AID 977);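 further: series mostly up to about 92 µM; compound exposure lasted 24 h at 37 °C; plate controls were DMSO only for no effect and 92 µM tetraoctylammonium bromide for full effect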
How it was run: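 Human lymphoblastoid LYMP2-002 cells, 2500 per well, exposed to compounds for 24 h at 37 C in complete medium; viability read as intracellular ATP by CellTiter-Glo luminescence, AC50 from Hill fits.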

[4] = Cell Viability - LYMP2-006 (AID 978); further: series mostly up to about 92 µM; on the % scale 0 is the no-effect control and ±100 the full control effect; nearly all actives have a fitted effect of over 60% in size
How it was run: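 Cells are seeded at 2500 per well and rested 5 hr at 37 C. Compounds are added across a concentration series for 24 hr at 37 C, after which ATP is quantified by luciferase luminescence.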

[5] = Cell Viability - LYMP2-007 (AID 979);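 further: cells exposed to compound for 24 h before reading; 0% = DMSO only and the negative end = 92 µM tetraoctylammonium bromide; nearly all actives have a fitted effect of over 60% in size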
How it was run: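 Human lymphoblastoid cells (2500/well) were plated in complete medium, incubated 5 hr at 37 C, then exposed to compounds for 24 hr at 37 C. Intracellular ATP was read by CellTiter-Glo luminescence after 30 min at room temperature; AC50 from Hill fits.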

[6] = Cell Viability - LYMP2-008 (AID 980); further: on the % scale 0 is the no-effect control and ±100 the full control effect; nearly all actives have a fitted effect of over 60% in size
How it was run: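 Human lymphoblastoid cells (2500/well) were plated, held 5 hr at 37 C, then exposed to compounds for 24 hr at 37 C in complete medium. Intracellular ATP was read by CellTiter-Glo luminescence; AC50 from Hill-fitted concentration-response.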

[7] = Cell Viability - LYMP2-014 (AID 983);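 further: series mostly up to about 92 µM; plate controls were DMSO only for no effect and 92 µM tetraoctylammonium bromide for full effect; nearly all actives have a fitted effect of over 50% in size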
How it was run: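 Human lymphoblastoid cells (2500/well) were pre-incubated 5 hr at 37 C, then exposed to compounds in complete medium for 24 hr at 37 C. Intracellular ATP was read by CellTiter-Glo luminescence after 30 min at room temperature; AC50 from Hill fits.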

[8] = Cell Viability - LYMP2-016 (AID 984); further: on the % scale 0 is the no-effect control and ±100 the full control effect; nearly all actives have a fitted effect of over 55% in size
How it was run: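 Cells were seeded at 2500 per well and rested 5 hr before a 24 hr compound exposure at 37 C. Viability was then gauged as cellular ATP by luciferase luminescence, with AC50 values fitted to the Hill equation.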

[9] = Cell Viability - LYMP2-018 (AID 985);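 further: plate controls were DMSO only for no effect and tetraoctylammonium bromide at 92 µM for full effect; nearly all actives have a fitted effect of over 50% in size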
How it was run: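 Human lymphoblastoid cells (2500/well) were pre-incubated 5 hr at 37 C, then exposed to compounds for 24 hr at 37 C in complete medium. Viability was read as intracellular ATP by CellTiter-Glo luminescence; AC50 values came from Hill-equation fits.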

[10] = Cell Viability - LYMP2-020 (AID 986);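 further: series mostly up to about 92 µM; plate controls were DMSO only for no effect and tetraoctylammonium bromide at 92 µM for full effect; nearly all actives have a fitted effect of over 55% in size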
How it was run: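 Human lymphoblastoid cells, 2500/well, were pre-incubated 5 hr at 37 C, then exposed to compounds for 24 hr at 37 C in complete medium. Intracellular ATP was read by CellTiter-Glo luminescence, and AC50 was derived by Hill fitting of concentration-response data.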

[11] = Cell Viability - LYMP2-022 (AID 987);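 further: 0% = DMSO alone and full effect = tetraoctylammonium bromide at 92 µM; nearly all actives have a fitted effect of over 55% in size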
How it was run: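 Human lymphoblastoid cells, 2500/well, preincubated 5 hr at 37 C, then exposed to compounds over a concentration range for 24 hr at 37 C in complete medium. Viability read as intracellular ATP by CellTiter-Glo luminescence after 30 min at room temperature; AC50 from Hill fits.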

[12] = Cell Viability - LYMP2-024 (AID 988);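 further: plate controls were DMSO only for no effect and 92 µM tetraoctylammonium bromide for full effect; nearly all actives have a fitted effect of over 60% in size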
How it was run: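 Human lymphoblastoid cells (2500/well) in complete medium were preincubated 5 hr at 37 C, then exposed to compounds for 24 hr at 37 C. Intracellular ATP was read by CellTiter-Glo luminescence; AC50 from Hill-equation fits of concentration-response data.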

[13] = Cell Viability - LYMP2-026 (AID 989); further: on the % scale 0 is the no-effect control and ±100 the full control effect; nearly all actives have a fitted effect of over 50% in size
How it was run: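 Human lymphoblastoid cells (2500/well) in complete medium were preincubated 5 hr at 37 C, then exposed to compounds for 24 hr at 37 C. Cellular ATP was read by CellTiter-Glo luminescence; AC50 from Hill-equation fits of concentration-response data.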

[14] = Cell Viability - LYMP1-002 - Assay at 24 hr (AID 993); further: on the % scale 0 is the no-effect control and ±100 the full control effect
How it was run: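 Human lymphoblastoid LYMP1-002 cells, 2500/well in complete medium, were treated with compounds for 24 h at 37 C; intracellular ATP was read by CellTiter-Glo luminescence. AC50 values came from Hill-equation fits of qHTS concentration-response data.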

[15] = Cell Viability - LYMP1-002 - Assay at 40 hr (AID 994)
How it was run: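 Human lymphoblastoid cells, 2500/well in complete medium, were preincubated 5 hr at 37 C, then exposed to compounds for 40 hr at 37 C. Intracellular ATP was read by CellTiter-Glo luminescence after 30 min at room temperature; AC50 from Hill-equation fits.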

[16] = qHTS Assay for Identification of Small Molecule Inducers of Hypoxia Response (AID 2120; active means well fitted curve in the direction sought with a large enough effect in the signal ratio, with a control signal flat, not every such curve was filed as active; the % refers to the signal ratio; further: 0% is about no effect)
How it was run: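 HRE-beta-lactamase reporter in CellSensor HRE-bla ME-180 cells, 2500 cells/well in Opti-MEM with 0.5% dialyzed FBS; compounds tested as titration series, 17 h at 37 degrees C. CCF4 substrate 2.5 h at room temperature; AC50 from 460/530 nm ratio.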

[17] = target: Estrogen receptor (Homo sapiens) (UniProt P03372); assay: qHTS assay for small molecule antagonists of estrogen receptor alpha signaling (AID 588513; active means well fitted curve in the direction sought with a large enough effect in the signal ratio, with a control signal flat, not every such curve was filed as active; the % refers to the signal ratio; further: on the % scale 0 is the no-effect control and ±100 the full control effect)
Estrogen receptor (Homo sapiens), sequence (P03372 whole entry, looked up): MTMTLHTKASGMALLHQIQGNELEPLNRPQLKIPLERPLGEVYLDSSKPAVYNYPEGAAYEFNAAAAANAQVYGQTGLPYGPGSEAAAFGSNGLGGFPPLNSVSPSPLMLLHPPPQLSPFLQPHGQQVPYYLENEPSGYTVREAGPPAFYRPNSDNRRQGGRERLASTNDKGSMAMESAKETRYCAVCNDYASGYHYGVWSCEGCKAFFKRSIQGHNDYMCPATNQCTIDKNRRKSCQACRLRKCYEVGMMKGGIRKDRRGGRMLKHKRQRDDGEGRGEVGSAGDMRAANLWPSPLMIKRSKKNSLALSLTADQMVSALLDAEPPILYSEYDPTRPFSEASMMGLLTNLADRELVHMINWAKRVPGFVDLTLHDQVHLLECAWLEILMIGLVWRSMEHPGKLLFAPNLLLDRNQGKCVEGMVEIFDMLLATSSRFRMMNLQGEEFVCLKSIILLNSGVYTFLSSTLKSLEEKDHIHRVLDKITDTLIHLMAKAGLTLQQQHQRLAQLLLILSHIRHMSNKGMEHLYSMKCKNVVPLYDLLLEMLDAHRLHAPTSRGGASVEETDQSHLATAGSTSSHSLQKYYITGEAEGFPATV
How it was run: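 Fluorescence from CCF4 substrate after 2 h at room temperature gave reporter activity; cells had been exposed to compound and 0.5nM 17-beta-estradiol for 18 h at 37 C. Hill-equation fitting yielded IC50 and maximal response.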

[18] = target: Estrogen receptor (Homo sapiens) (UniProt P03372); assay: qHTS assay for small molecule agonists of estrogen receptor alpha signaling (AID 588514; calls by dose curve;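 further: 0% = vehicle only and 100% = reference agonist; nearly all actives have a fitted effect of over 70% in size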)
How it was run: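 ER-alpha-UAS-bla GripTite HEK 293 cells in medium with 2% charcoal/dextran-treated FBS were treated with compound titrations at 37 C for 18 hrs; beta-lactamase reporter read by CCF4 fluorescence after 2 hrs at RT.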

[19] = target: Bile acid receptor (Homo sapiens) (UniProt Q96RI1); assay: qHTS assay for small molecule antagonists of farnesoid X receptor signaling (AID 588526; calls by dose curve; further: on the % scale 0 is the no-effect control and ±100 the full control effect)
Bile acid receptor (Homo sapiens), sequence (Q96RI1 whole entry, looked up): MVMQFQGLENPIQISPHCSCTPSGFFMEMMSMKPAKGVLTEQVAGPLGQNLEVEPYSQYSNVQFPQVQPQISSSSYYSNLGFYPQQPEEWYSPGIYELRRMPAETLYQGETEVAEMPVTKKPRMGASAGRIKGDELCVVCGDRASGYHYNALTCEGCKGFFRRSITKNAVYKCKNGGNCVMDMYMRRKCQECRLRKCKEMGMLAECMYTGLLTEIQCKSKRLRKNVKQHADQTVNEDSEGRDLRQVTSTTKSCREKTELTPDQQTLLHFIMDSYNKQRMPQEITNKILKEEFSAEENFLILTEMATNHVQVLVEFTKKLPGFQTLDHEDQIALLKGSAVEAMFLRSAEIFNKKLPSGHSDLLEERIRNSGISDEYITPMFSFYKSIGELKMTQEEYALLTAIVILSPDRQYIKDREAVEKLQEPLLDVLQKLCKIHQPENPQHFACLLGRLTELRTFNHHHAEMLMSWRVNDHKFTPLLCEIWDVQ
How it was run: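 Antagonist mode: titrated compounds tested against chenodeoxycholic acid stimulation (normalized to 50 uM CDCA and DMSO) in GeneBLAzer HEK293T cells for 16 h. Beta-lactamase read by CCF4 fluorescence; IC50 from Hill fits.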

[20] = target: Bile acid receptor (Homo sapiens) (UniProt Q96RI1); assay: qHTS assay for small molecule agonists of farnesoid X receptor signaling (AID 588527; calls by dose curve;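 further: series mostly up to about 77 µM; 0% = vehicle basal and 100% = reference agonist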); conditions: HEK293T FXR-UAS-bla, beta-lactamase ratio, 16 h; hits give high values
How it was run: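 FXR-UAS-bla HEK293T, 10% dialyzed FBS; cpds up to 92 uM titration, 16 h 37 C; CCF4 dye 2 h RT; fluorescence. Normalized to chenodeoxycholic acid 100 uM (100%) and DMSO (0%); Hill fit gives EC50, efficacy.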

[21] = target: Glucocorticoid receptor (Homo sapiens) (UniProt P04150); assay: qHTS assay for small molecule antagonists of glucocorticoid receptor signaling (AID 588533; active means well fitted inhibition curve with a large enough effect in the signal ratio, with a control signal flat, not every such curve was filed as active; the % refers to the signal ratio;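 further: cells stimulated with 2 nM dexamethasone as agonist; on the % scale 0 is the no-effect control and ±100 the full control effect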)
Glucocorticoid receptor (Homo sapiens), sequence (P04150 whole entry, looked up): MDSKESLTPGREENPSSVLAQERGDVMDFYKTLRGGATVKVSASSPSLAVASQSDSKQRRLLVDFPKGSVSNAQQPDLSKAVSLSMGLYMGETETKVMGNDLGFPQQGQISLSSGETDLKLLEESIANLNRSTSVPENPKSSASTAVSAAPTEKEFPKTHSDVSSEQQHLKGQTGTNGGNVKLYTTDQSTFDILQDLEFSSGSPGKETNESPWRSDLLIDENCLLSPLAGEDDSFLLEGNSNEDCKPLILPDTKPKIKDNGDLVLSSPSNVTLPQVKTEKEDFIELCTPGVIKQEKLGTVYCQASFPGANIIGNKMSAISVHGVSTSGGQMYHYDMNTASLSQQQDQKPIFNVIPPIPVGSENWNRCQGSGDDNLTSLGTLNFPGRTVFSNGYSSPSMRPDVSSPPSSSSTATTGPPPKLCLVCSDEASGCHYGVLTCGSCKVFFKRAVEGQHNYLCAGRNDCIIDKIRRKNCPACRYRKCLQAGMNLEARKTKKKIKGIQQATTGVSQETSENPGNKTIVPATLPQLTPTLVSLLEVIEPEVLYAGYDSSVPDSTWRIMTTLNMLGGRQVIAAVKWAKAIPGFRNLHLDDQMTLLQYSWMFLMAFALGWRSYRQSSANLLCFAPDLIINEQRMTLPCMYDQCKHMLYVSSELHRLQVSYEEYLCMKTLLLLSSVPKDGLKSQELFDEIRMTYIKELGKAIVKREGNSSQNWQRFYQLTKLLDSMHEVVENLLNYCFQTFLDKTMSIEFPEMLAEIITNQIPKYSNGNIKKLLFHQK
How it was run: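 Antagonist-mode qHTS: compound titrations added to GRE-bla HeLa cells, then dexamethasone 2 nM final; 18 h, 37 C. CCF4 FRET fluorescence normalized to dexamethasone and DMSO; IC50 from Hill fit.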

[22] = target: Peroxisome proliferator-activated receptor delta (Homo sapiens) (UniProt Q03181); assay: qHTS assay for small molecule agonists of peroxisome proliferator-activated receptor delta signaling (AID 588534; calls by dose curve;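 further: 0% = DMSO basal wells and 100% = positive control agonist at 10 µM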)
Peroxisome proliferator-activated receptor delta (Homo sapiens), sequence (Q03181 whole entry, looked up): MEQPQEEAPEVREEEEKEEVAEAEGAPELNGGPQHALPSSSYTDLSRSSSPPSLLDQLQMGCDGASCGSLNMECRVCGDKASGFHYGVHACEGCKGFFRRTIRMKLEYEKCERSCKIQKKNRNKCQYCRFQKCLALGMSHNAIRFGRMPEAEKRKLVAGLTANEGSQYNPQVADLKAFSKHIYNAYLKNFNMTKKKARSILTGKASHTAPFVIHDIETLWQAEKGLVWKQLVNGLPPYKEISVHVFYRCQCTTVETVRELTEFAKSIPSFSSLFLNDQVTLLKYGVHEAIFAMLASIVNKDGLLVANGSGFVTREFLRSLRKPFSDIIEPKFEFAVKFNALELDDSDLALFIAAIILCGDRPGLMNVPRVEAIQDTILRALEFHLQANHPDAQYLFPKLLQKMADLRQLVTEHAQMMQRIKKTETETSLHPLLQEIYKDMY
How it was run: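 Cell-based beta-lactamase reporter assay run in agonist mode: cells seeded and incubated 5 hrs at 37 C, compounds added and incubated 18 hrs at 37 C. CCF4 dye fluorescence read after 2 hrs at RT; EC50 and efficacy from Hill fits.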

Nc1ccc(Br)cc1
inactive: Potency [1] | Potency [2] | Potency [3] | Potency [4] | Potency [5] | Potency [6] | Potency [7] | Potency [8] | Potency [9] | Potency [10] | Potency [11] | Potency [12] | Potency [13] | Potency [14] | Potency [15] | outcome [16] | Potency [17] | Potency [18] | outcome [19] | activation [20] 0.791% | Potency [21] | outcome [22]
